The record followed here is ChEMBL document CHEMBL1961873, “Compounds: GSK PKIS; Assays: Nanosyn kinase panel” (2012).

The target in test [1] is Death-associated protein kinase 1 (Homo sapiens) (UniProt P53355). To be noted: at 1 µM.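 Also: each value is a mean inhibition figure.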
Test [2] addresses T1, Serine/threonine-protein kinase DCLK2 (Homo sapiens) (UniProt Q8N568).
T1 sequence (whole entry): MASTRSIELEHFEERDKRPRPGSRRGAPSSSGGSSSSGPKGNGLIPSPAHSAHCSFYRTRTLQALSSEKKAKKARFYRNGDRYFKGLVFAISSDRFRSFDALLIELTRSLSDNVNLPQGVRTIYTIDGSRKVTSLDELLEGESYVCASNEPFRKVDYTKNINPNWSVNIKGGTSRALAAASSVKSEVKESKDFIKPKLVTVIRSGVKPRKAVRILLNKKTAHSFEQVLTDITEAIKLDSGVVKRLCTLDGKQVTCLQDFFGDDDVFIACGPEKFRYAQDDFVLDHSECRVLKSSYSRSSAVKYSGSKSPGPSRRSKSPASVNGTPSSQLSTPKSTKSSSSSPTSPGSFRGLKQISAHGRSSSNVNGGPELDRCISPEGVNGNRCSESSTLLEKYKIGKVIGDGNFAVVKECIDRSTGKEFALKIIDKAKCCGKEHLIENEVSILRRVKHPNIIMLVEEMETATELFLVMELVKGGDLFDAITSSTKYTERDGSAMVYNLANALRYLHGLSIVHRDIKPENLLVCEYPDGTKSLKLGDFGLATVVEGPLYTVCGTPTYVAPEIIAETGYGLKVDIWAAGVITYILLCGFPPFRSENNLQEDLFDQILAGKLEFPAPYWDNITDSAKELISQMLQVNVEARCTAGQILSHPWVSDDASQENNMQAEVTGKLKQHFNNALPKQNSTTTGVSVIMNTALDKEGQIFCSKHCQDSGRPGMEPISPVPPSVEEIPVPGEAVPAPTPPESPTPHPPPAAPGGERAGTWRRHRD
To be noted: at 0.1 µM.

Test [3] has as its target T1, Serine/threonine-protein kinase DCLK2 (Homo sapiens). To be noted: at 1 µM.
Test [4] addresses MAP kinase-activated protein kinase 2 (Homo sapiens) (UniProt P49137). To be noted: at 0.1 µM.
Test [5] shares this target. To be noted: at 1 µM.
In test [6] the target is MAP kinase-activated protein kinase 3 (Homo sapiens) (UniProt Q16644). To be noted: at 0.1 µM.
Sequence of MAP kinase-activated protein kinase 3 (Homo sapiens) (Q16644 whole entry, looked up): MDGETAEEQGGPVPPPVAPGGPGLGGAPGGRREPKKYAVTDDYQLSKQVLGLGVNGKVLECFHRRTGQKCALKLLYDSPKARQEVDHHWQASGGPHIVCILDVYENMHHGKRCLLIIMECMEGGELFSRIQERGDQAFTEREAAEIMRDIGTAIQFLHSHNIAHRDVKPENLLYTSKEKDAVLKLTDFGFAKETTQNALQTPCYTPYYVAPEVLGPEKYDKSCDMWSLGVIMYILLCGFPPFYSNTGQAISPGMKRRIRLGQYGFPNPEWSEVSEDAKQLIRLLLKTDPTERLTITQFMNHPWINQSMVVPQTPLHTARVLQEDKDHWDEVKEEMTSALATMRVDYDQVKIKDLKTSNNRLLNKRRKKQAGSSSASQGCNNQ
Test [7] shares this target. To be noted: at 1 µM.
In test [8] the target is Serine/threonine-protein kinase MARK1 (Homo sapiens) (UniProt Q9P0L2). To be noted: at 0.1 µM.
Sequence of Serine/threonine-protein kinase MARK1 (Homo sapiens) (Q9P0L2 whole entry, looked up): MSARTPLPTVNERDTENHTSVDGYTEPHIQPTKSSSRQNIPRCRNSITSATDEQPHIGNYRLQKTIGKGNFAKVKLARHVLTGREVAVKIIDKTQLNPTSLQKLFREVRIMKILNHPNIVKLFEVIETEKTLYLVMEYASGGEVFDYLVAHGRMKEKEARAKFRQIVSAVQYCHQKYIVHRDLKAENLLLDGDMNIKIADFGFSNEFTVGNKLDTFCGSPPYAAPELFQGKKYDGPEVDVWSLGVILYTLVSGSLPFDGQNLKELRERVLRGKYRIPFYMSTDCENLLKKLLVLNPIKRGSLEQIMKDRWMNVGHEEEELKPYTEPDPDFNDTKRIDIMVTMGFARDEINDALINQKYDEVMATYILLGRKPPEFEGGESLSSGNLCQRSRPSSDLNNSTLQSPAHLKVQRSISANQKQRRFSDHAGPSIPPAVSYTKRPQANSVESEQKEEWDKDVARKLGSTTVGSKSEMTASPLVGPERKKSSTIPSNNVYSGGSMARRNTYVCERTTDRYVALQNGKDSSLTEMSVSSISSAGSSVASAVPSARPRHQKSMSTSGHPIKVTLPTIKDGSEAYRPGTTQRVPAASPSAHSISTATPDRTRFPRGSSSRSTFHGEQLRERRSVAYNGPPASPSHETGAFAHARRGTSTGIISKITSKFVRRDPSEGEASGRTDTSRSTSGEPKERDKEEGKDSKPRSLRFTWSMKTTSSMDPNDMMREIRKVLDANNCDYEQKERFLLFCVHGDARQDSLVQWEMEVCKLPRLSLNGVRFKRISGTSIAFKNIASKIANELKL
Test [9] shares this target. To be noted: at 1 µM.
Test [10] addresses MAP/microtubule affinity-regulating kinase 3 (Homo sapiens) (UniProt P27448). To be noted: at 0.1 µM.
The target is the same in test [11]. To be noted: at 1 µM.
Test [12] deals with T2, MAP/microtubule affinity-regulating kinase 4 (Homo sapiens) (UniProt Q96L34).
T2 sequence (whole entry): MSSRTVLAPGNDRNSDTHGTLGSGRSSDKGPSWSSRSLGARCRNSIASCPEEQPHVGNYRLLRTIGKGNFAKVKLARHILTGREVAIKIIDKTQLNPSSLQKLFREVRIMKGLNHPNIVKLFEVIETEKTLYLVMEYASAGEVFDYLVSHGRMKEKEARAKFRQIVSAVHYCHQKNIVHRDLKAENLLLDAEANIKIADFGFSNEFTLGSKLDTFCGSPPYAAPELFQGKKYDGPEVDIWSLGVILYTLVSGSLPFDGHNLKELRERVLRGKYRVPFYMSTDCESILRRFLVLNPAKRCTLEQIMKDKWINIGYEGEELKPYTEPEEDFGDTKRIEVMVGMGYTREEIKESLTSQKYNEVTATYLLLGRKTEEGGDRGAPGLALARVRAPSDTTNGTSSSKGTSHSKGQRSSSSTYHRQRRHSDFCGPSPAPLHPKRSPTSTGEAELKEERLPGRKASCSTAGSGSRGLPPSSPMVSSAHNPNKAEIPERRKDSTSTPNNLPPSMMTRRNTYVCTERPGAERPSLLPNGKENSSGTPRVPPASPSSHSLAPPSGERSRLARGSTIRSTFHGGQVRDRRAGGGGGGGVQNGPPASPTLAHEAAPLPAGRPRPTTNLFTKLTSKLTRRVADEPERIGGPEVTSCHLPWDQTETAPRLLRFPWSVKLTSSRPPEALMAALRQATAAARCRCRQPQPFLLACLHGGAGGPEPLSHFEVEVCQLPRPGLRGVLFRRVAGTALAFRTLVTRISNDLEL
To be noted: at 0.1 µM.

In test [13] the target is T2, MAP/microtubule affinity-regulating kinase 4 (Homo sapiens). To be noted: at 1 µM.
Test [14] deals with Maternal embryonic leucine zipper kinase (Homo sapiens) (UniProt Q14680). To be noted: at 0.1 µM.
For test [15] the target is unchanged. To be noted: at 1 µM.
Test [16] concerns the target MAP kinase-interacting serine/threonine-protein kinase 1 (Homo sapiens) (UniProt Q9BUB5). To be noted: at 0.1 µM.
Test [17] shares this target. To be noted: at 1 µM.
Test [18] has as its target MAP kinase-interacting serine/threonine-protein kinase 2 (Homo sapiens) (UniProt Q9HBH9). To be noted: at 0.1 µM.
For test [19] the target is unchanged. To be noted: at 1 µM.
In test [20] the target is Serine/threonine-protein kinase MARK2 (Homo sapiens) (UniProt Q7KZI7). To be noted: at 0.1 µM.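 Also: mean percent inhibition of PAR-1Balpha kinase activity, reported from the GSK PKIS screen.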
Sequence of Serine/threonine-protein kinase MARK2 (Homo sapiens) (Q7KZI7 whole entry): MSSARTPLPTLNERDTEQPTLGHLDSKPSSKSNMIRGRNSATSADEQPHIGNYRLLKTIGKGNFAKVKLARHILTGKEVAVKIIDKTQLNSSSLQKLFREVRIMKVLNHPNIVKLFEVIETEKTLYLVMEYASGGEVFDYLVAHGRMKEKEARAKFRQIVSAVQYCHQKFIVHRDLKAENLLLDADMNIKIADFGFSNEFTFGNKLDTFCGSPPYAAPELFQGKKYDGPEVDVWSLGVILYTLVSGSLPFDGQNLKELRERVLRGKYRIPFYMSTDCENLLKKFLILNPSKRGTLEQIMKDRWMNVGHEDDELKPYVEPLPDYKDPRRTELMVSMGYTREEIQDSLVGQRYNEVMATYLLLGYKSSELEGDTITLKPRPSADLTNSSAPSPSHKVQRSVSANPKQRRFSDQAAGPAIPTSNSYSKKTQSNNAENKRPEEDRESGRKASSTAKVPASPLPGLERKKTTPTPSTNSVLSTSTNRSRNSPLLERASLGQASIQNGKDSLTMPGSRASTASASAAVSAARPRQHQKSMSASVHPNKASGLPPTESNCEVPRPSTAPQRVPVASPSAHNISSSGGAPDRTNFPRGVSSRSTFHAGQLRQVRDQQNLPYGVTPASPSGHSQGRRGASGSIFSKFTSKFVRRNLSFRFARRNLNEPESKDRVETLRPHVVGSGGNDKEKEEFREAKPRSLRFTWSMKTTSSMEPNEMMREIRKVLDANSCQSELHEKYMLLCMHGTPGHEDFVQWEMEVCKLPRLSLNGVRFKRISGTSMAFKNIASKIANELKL

Sequence of Death-associated protein kinase 1 (Homo sapiens) (P53355 whole entry, looked up): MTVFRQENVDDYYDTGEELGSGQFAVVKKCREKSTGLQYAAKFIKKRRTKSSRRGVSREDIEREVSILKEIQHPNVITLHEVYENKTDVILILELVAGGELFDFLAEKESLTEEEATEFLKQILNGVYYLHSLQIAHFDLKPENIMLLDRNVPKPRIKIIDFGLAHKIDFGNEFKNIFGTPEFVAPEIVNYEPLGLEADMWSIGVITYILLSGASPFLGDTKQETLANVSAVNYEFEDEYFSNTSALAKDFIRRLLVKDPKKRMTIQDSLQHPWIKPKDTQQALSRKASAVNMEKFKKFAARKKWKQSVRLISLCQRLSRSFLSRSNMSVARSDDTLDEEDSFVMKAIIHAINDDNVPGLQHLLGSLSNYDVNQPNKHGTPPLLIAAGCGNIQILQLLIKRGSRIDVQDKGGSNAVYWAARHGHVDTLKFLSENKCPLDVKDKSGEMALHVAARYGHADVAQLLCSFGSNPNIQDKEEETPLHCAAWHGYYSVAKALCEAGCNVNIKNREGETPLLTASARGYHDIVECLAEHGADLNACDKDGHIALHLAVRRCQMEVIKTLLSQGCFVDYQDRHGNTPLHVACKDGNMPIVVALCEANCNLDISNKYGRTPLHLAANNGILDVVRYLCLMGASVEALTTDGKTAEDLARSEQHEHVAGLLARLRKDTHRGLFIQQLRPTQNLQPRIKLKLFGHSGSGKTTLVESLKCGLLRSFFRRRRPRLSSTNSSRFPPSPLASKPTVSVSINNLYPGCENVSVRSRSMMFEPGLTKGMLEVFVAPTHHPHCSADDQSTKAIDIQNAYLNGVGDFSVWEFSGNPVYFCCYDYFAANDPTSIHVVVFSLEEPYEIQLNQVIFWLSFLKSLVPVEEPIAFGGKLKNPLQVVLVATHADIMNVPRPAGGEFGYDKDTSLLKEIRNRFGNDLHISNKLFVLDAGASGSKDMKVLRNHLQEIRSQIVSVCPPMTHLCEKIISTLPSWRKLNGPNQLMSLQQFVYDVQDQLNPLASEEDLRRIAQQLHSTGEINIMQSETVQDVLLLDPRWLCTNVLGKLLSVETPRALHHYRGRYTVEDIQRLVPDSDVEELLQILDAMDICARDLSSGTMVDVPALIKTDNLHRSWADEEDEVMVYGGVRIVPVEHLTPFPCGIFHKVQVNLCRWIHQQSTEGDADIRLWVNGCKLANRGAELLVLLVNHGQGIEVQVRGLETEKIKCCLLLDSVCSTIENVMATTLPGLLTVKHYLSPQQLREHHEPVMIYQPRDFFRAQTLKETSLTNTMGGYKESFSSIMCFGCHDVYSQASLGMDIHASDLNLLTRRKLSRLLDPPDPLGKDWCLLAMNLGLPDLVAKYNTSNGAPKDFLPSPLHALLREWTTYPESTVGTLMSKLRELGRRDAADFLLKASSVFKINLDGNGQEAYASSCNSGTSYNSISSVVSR
Sequence of MAP/microtubule affinity-regulating kinase 3 (Homo sapiens) (P27448 whole entry, looked up): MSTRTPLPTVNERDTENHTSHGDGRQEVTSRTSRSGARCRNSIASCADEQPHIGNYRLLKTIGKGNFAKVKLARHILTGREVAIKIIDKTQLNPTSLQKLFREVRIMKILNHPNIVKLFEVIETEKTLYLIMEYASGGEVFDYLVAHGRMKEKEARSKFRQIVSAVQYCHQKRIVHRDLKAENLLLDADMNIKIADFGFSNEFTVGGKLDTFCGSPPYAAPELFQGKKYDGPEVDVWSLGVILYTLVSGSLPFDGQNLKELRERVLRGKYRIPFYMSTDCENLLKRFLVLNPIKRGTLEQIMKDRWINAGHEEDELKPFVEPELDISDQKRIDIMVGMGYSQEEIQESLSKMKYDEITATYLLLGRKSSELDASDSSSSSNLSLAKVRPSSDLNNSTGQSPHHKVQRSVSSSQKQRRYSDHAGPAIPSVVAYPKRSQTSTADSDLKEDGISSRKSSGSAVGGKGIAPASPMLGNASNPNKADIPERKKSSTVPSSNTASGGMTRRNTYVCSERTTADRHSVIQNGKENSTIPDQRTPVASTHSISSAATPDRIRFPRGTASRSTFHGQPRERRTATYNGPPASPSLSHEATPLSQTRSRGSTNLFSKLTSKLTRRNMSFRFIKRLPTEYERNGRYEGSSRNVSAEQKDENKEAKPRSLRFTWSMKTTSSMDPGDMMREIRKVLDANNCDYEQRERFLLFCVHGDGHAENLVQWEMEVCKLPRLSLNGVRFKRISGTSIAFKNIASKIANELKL
Sequence of MAP kinase-interacting serine/threonine-protein kinase 1 (Homo sapiens) (Q9BUB5 whole entry, looked up): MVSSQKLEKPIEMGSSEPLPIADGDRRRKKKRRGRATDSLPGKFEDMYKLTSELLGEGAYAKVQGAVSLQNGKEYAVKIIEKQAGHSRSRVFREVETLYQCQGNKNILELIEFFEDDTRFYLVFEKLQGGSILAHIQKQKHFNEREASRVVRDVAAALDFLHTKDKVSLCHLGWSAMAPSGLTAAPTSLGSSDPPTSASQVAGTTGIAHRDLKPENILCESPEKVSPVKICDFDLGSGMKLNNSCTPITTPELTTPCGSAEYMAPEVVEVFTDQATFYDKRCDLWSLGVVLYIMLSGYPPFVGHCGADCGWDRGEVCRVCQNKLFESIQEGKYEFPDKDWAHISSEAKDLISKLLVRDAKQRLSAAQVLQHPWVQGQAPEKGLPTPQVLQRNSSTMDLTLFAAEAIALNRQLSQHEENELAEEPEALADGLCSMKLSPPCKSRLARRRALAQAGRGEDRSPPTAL
Sequence of MAP kinase-interacting serine/threonine-protein kinase 2 (Homo sapiens) (Q9HBH9 whole entry, looked up): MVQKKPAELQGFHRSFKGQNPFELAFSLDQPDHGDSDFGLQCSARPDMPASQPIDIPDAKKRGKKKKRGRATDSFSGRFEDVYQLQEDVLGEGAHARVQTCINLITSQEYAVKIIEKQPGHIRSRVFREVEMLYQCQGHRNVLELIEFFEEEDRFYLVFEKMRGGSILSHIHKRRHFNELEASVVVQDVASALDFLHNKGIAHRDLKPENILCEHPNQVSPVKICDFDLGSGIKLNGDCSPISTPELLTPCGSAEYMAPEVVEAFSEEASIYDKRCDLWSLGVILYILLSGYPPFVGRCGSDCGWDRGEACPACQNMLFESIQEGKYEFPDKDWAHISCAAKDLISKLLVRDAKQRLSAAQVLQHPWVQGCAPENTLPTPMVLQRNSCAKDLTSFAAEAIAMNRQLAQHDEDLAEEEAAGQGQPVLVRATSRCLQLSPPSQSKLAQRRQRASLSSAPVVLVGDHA

As a reminder, the inhibition is the drop in the measured response relative to a control, in per cent. On to `NC(=O)c1ccc(Oc2nccc(-c3c(-c4ccc(F)cc4)ncn3C3CCNCC3)n2)cc1`, for which the inhibition is -3.98% in test [1]; 0.57% in test [2]; 1.94% in test [3]; 0.01% in [4]; 1.79% in test [5]; 17.6% in test [6]. The inhibition in [7] stood at 30.8%; in test [8], 2.78%; in test [9] it was 4.16%; in test [10], 3.42%; in [11], 6.64%; in test [12], 1.51%. The inhibition in test [13] was determined as 2.24%; in test [14] it was 7.28%; in test [15], 11.6%; in test [16] it was 3.92%; in [17], 4.27%; in test [18], 3.56%. In addition, the figures for the inhibition in test [19] and in test [20] were 4.79% and 2.73%, respectively.

Turning to `N#Cc1ccc(Oc2nccc(-c3c(-c4ccc(F)cc4)ncn3C3CCNCC3)n2)cc1`, the inhibition is -0.22% in test [1]; 1.3% in [2]; 3.06% in [3]; 1.77% in test [4]; 1.32% in test [5]; 13.9% in [6]. In addition, the inhibition in [7] came to 30.8%; in test [8], 0.23%; in test [9] it was 3.06%; in test [10], 1.6%; in test [11], 0.33%; in test [12], 2.3%. The inhibition in test [13] was 2.46%; in test [14] it was 6.59%; in test [15] it was 4.91%; in test [16], 2.51%; in test [17] it was 2.45%; in test [18], -0.25%. Besides, the inhibition was -0.69% in [19] and -1.85% in test [20].

On to `CN(c1ccc(NC(=O)Nc2c(Cl)cccc2Cl)cc1)c1ccnc(Nc2cccc(CS(C)(=O)=O)c2)n1`, for which the inhibition in test [1] is 4.43%; in test [2], 3.64%; in test [3], 4.12%; in test [4], 0.46%; in test [5], 1.08%; in test [6], 0.42%. Also, the inhibition in test [7] came out at 0.31%; in [8], 3.52%; in [9] it was 10.8%; in test [10], 2.64%; in test [11], 13.3%; in test [12], 2.82%. For the same compound, the inhibition worked out at 12.8% in [13]; 3.73% in [14]; 3.32% in test [15]; 10.2% in test [16]; 27.9% in test [17]; 20.4% in [18]. Moreover, the inhibition in test [19] is 45.6%; in test [20], -0.82%.

Regarding `O=C(Nc1n[nH]c2cc(-c3ccccc3)ccc12)C1CC1`, the inhibition was found to be 7.04% in test [1]; 0.55% in test [2]; 1.05% in [3]; 3.04% in [4]; 2.8% in [5]; 5.91% in test [6]. Also, the inhibition in [7] is 4.31%; in test [8], 4.97%; in test [9], 9.42%; in test [10], 5.89%; in [11], 9.09%; in test [12], 2.2%. Further, the inhibition in [13] worked out at 5.77%; in [14], 5.64%; in test [15] it was 3.69%; in [16], 6.55%; in test [17], 31.4%; in test [18], 3.14%. Moreover, the inhibition in test [19] is 10.2%; in test [20], 1.54%.

For the compound `FC(F)(F)c1cccc(Nc2nccc(-c3cnn4nc(-c5ccccc5)ccc34)n2)c1`, the inhibition in test [1] was 1.95%; in test [2], -0.23%; in test [3], 2.76%; in test [4], 1.22%; in [5] it was -0.44%; in test [6], 3.72%. For the same compound, the inhibition in test [7] was determined as 2.87%; in [8], 2.35%; in test [9] it was 2.53%; in test [10], 3.77%; in test [11] it was 1.86%; in test [12], 1.13%. For the same compound, the inhibition in test [13] turned out to be 1.01%; in test [14] it was 4.89%; in test [15] it was 32.3%; in [16] it was 2.28%; in test [17], 2.48%; in test [18], 0.22%. Besides, the inhibition in test [19] is 4.37%; in test [20] it was -0.36%.

Consider `COc1cc(Nc2ncc3c(C)nc(-c4cccc(Oc5ccccc5)c4)n3n2)cc(OC)c1OC`, for which the inhibition in test [1] turned out to be 11.9%; in test [2], 0.71%; in [3] it was 0.09%; in test [4], 3.12%; in test [5] it was 3.35%; in test [6] it was 8.12%. In addition, the inhibition in test [7] turned out to be 7.79%; in [8] it was 1.87%; in test [9] it was 6.76%; in test [10], 3.73%; in test [11], 29.3%; in [12] it was 1.25%. In addition, the inhibition in test [13] was determined as 3.17%; in [14], 3.48%; in test [15] it was 10.8%; in test [16], 0.32%; in test [17], 0.56%; in [18], 0.07%. Further, the results for the inhibition in test [19] and in [20] were 1.2% and 0.41%, respectively.
